# Screening results as filed in PubChem.
# SENP8 block-1 = SENP8 protease inhibition. Q96LD8. purified SENP8, Z-RLRGG-aminoluciferin cleavage, luminescence. inhibition, % at 10 µM. 1.2% of 330,000 active; in the data active = inhibition above about 50%
# Platelet DG rel = platelet dense granule release activity; 0.22% of 300,000 active; inhibition, %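 (compounds screened at 7.5 µM in platelet-rich plasma)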; human platelet-rich plasma, SFLLRN dense granule ATP release, luminescence; AID 1663;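 active = mean replicate score, as percent of positive control, at or above 50; inconclusive = mean below 50 but at least one replicate at or above 50; inactive = mean and every replicate below 50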
# SENP7 inh = SENP7 protease inhibition; AID 434973; recombinant SENP7, Z-RLRGG-aminoluciferin luminescence, 40 min; Q9BQF6; inhibition, % at 5 µM; 1.5% of 330,000 active;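 active = inhibition above about 50% at the single test dose, limit read from the data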
# Target sequence (Q9BQF6 706-1050 limits assumed): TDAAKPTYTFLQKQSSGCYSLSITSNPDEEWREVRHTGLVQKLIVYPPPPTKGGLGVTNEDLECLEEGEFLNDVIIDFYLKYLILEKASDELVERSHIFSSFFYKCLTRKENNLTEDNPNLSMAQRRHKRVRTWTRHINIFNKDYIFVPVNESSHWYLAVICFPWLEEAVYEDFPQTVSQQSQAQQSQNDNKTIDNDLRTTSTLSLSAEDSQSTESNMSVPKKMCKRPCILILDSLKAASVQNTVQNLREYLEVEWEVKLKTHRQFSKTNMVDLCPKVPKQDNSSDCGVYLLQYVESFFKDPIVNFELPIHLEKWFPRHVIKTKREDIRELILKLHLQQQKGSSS
# SENP6 inh = SENP6 protease inhibition; inhibition, % at 10 µM; Recombinant SENP6 catalytic domain, aminoluciferin luminescence; Q9GZR1; 1.8% of 330,000 active;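 active = inhibition above about 50% at the single tested dose, limit read from the data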
# SENP8 block-2 = SENP8 (human) protease inhibition; recombinant SENP8, Nedd8 substrate fluorescence; inhibition, % at 20 µM; 0.64% of 360,000 active; AID 602440; Q96LD8; in the data active = inhibition mostly above about 40%, no sharp cut-off; inactive = mostly below about 27%
# SENP8 confirm = human SENP8 inhibition, confirmed. Recombinant SENP8, Z-RLRGG-aminoluciferin luminescence, 60 min. inhibition, % at 12.5 µM. AID 488912. 40% of 6,200 active. shares compounds with SENP7 inh;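 active = mean inhibition across replicates above about 50%, limit read from the data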
# SENP6 conf = human SENP6 inhibition, confirmed | shares compounds with SENP7 inh | recombinant SENP6, Z-RLRGG-aminoluciferin luminescence | inhibition, % at 12.5 µM | 58% of 6,200 active | AID 488915
# SENP7 conf = human SENP7 inhibition, confirmed; shares compounds with SENP7 inh; recombinant SENP7, Z-RLRGG-aminoluciferin luminescence, 40 min; inhibition, % at 12.5 µM; 69% of 6,200 active
# Casp3 select = inhibits human caspase-3 in SENP selectivity test. shares compounds with SENP7 inh. purified caspase-3, Z-DEVD-aminoluciferin luminescence, 60 min. inhibition, % at 12.5 µM. 60% of 6,200 active. AID 488918;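 active = mean inhibition above about 50%, limit read from the data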
# Target sequence (P42574 28-227 limits assumed): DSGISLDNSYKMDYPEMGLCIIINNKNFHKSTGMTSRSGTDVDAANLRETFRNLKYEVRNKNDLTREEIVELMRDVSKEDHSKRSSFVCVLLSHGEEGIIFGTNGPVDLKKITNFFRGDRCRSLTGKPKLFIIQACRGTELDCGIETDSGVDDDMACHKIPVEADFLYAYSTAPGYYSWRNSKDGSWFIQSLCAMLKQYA
# SENP luc ctr = luminescence interference (SENP counter-screen) | shares compounds with SENP7 inh | AID 488919 | Pre-incubated SENP8/Z-RLRGG-aminoluciferin, luciferase luminescence interference | 39% of 6,200 active | inhibition, % at 12.5 µM;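 active = mean inhibition above about 50% when retested at one dose, limit read from the data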
# Hits are given with their value; n = inactive; u = inconclusive; x = no result shown. Most compounds without a hit are left out; they make up all but 2.4% or so of the library.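 Rule for the calls, unless noted: active = mean inhibition above about 50% in the one-dose retest (limit read from the data); inactive = the rest.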
SMILES,SENP8 block-1,Platelet DG rel,SENP7 inh,SENP6 inh,SENP8 block-2,SENP8 confirm,SENP6 conf,SENP7 conf,Casp3 select,SENP luc ctr
Cn1cccc1C(=O)Nc1nc(-c2ccccn2)cs1,n,n,62,74,n,76,76,93,84,78
Cn1c(=O)oc2cc(S(=O)(=O)N3CCC(C(=O)NCCc4ccccc4)CC3)ccc21,n,n,n,n,n,x,x,x,x,x
Cc1ccccc1-c1nc2cc(N)ccc2o1,59.9,n,74.2,71.6,n,n,n,n,n,n
CCCCN1C(=O)/C(=C/C=C2\Oc3ccccc3N2CC)SC1=S,x,n,x,x,n,x,x,x,x,x
COc1ccc(/C=N/NC(=O)c2ccc[nH]2)cc1,77,x,88,79,n,75,74,95,92,84
Cc1nc(-c2cc(-c3ccc(Cl)cc3)no2)cs1,68,n,92,76,n,n,n,n,n,n
CC(C)COc1ccc(-c2nnc(-c3ccncc3)o2)cc1,n,n,57,66,n,n,n,n,n,n
CCN1C(=O)[C@H]2[C@H]3CN=C(SC)N3[C@@](C)(C(=O)OC)[C@H]2C1=O,x,x,x,x,n,x,x,x,x,x
Cc1ccc(-n2nc3ccc(N)cc3n2)cc1Cl,87.3,n,n,89.9,n,n,63.2,75.6,63.2,n
NC(=O)c1ccc(NCCc2cccs2)cc1,x,x,x,x,n,x,x,x,x,x
Cc1ccc(C(=O)/C=C\C(=O)c2ccc(C)cc2)cc1,x,n,x,x,n,x,x,x,x,x
Cc1ccc(/C=C2\SC(=S)N(CCCC(=O)N3CCOCC3)C2=O)cc1,84,n,84,84,n,90,89,97,72,75
O=C(NCCS(=O)(=O)NCC1CCCO1)c1ccccc1 (configuration not stated),n,n,n,n,n,x,x,x,x,x
O=C1c2ccccc2-c2nc3ccccc3cc21,86,n,90,91,n,n,88,99,86,70
O=C(O)c1cc(-c2ccc3ccccc3c2)nc2ccc(F)cc12,66.0,n,n,72.8,n,n,n,n,n,n
Cc1nn(CC(=O)c2ccc3c(c2)OCCO3)c(=O)c(C#N)c1C,n,x,n,n,n,x,x,x,x,x
COc1ccc(OC)c2c1sc(=NC(=O)c1ccco1)n2C,n,n,n,n,n,x,x,x,x,x
O=C(Nc1ccccc1)C(=O)Nc1ccc2c(c1)N(C(=O)C1CC1)CCC2,96.2,89.1,99.4,98.0,n,55.8,100.2,102.8,98.4,n
O=C(Nc1ccc(COc2ccccc2)cc1)c1cccc([N+](=O)[O-])c1,n,n,63,n,n,n,n,n,n,n
CCn1ccc(C(=O)Nc2ccc(N(C)C(C)=O)cc2)n1,n,n,n,n,n,x,x,x,x,x
CCc1ccc(NC(=O)c2cnn(-c3ccccc3)c2C)cc1,n,n,75.7,59.3,n,n,n,50.3,69.1,n
CCCNC(=O)c1nc(C)n(-c2cc(Cl)ccc2Cl)n1,n,n,n,n,n,x,x,x,x,x
Cc1ccsc1/C=N\NC(=O)c1ccc2c(c1)OCO2,n,n,50,n,n,n,n,72,74,n
CC1=C(C(=O)OC(C)(C)C)C(c2cccs2)NC(=O)N1 (configuration not stated),n,n,n,n,n,x,x,x,x,x
CCCNCc1nnc(-c2ccccc2Cl)o1,n,n,n,n,n,x,x,x,x,x
SMILES,SENP8 block-1,Platelet DG rel,SENP7 inh,SENP6 inh,SENP8 block-2,SENP8 confirm,SENP6 conf,SENP7 conf,Casp3 select,SENP luc ctr
Cc1cc(O)cc2c1C(=O)/C(=C/c1ccco1)O2,63,n,n,67,n,85,87,98,90,89
Cc1cc(N/C=C/C(=O)c2cccs2)ccc1F,82,n,n,85,n,88,90,101,87,n
Cc1ccc(Cl)cc1N1CCN(S(=O)(=O)N2CCCCC2)CC1,x,n,x,x,n,x,x,x,x,x
O=C(Nc1ccc2[nH]c(=S)sc2c1)c1ccccc1,n,n,52,n,n,66,67,88,83,74
COc1ccc2[nH]c3c(c2c1)CCN1C(=O)C(CC(=O)NCc2ccco2)C[C@H](C(=O)N2CCCCC2)[C@@]31CCc1ccccc1 (some centres not stated),x,x,n,x,n,x,x,x,x,x
O=C(Nc1ccc(F)cc1)c1ccccc1S(=O)(=O)c1ccccc1[N+](=O)[O-],n,n,n,n,n,x,x,x,x,x
Cc1cc(Cl)c(O)c(-n2nc3ccccc3n2)c1,n,n,71,n,n,n,n,n,n,n
Cc1cc(/C=C2/C(=O)NN(c3ccccc3)C2=O)c(C)n1-c1cccc(O)c1,66,n,65,80,n,68,73,93,67,n
CCNC(=O)NC(=O)COC(=O)c1ccccc1SCC(=O)NC(=O)NCC,93,n,93,95,n,96,96,102,98,85
Cc1cccc(-c2cc3nc(-c4ccccc4)cc(=O)n3[nH]2)c1,88,n,51,89,n,n,74,n,n,n
O=C(CCCN1C(=O)/C(=C/c2cccc(Br)c2)SC1=S)N1CCOCC1,n,n,n,64.1,n,n,58.3,65.2,n,n
COc1ccc(N/C=C2\CCc3ccccc3C2=O)cc1,95.6,n,n,97.3,n,n,100.6,103.9,98.6,70.4
COc1ccc(/C=C2\SC(=S)N(CCCC(=O)N3CCN(C)CC3)C2=O)cc1,n,n,n,70.4,n,57.2,52.8,76.0,54.1,51.9
COCC(=O)Nc1nc2ccc(C)cc2s1,n,n,58,68,n,67,62,88,82,64
O=C1C(C=Nc2ccccc2)=C(O)c2ccccc21,92,n,99,98,n,87,88,100,94,61
CN(C(=O)CSc1nc2ccccc2c(=O)n1-c1ccccc1Cl)C1CCS(=O)(=O)C1 (configuration not stated),n,x,n,n,n,x,x,x,x,x
O=C(Nc1ccc(F)cc1)c1ccc2c(=O)n3c(nc2c1)CCCCC3,n,n,n,n,n,x,x,x,x,x
CSc1nc(/C=C2\C=Nc3ccccc32)c(O)n1C,54,70,52,73,n,76,74,89,71,65
Clc1ccc(C2=Nc3cc(Cl)ccc3OC2)cc1,76,n,81,81,n,n,n,n,n,n
CSc1nc2ccc(NC(=O)c3ccccn3)cc2s1,90,n,93,78,n,52,86,98,93,n
